# Measurements taken from PubChem BioAssay AID630 (Emory University Molecular Libraries Screening Center, 2007).
# Out of some 88,000 compounds screened, about 260 (0.3%) were called active. This excerpt belongs to a sample that is enriched for actives. A number with no mark means an inactive call.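 Rule for the calls: active = compounds that reduce the energy-transfer binding signal between the protein and its labelled peptide by more than half; inactive = the rest.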
# Target: Mothers against decapentaplegic homolog 3 (Homo sapiens) (UniProt P84022)
# Test: blockers of Smad3 binding to FoxH1 – biochemical, TR-FRET, primary screen (AID 630);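 note: 0% = Smad3 plus labelled peptide maximal FRET and 100% = peptide-only background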
# Conditions: TR-FRET Smad3/Dy647-FoxH1 peptide binding, europium anti-His; at 25 µM; active compounds read high
# Sequence of Mothers against decapentaplegic homolog 3 (Homo sapiens) (P84022 whole entry, looked up): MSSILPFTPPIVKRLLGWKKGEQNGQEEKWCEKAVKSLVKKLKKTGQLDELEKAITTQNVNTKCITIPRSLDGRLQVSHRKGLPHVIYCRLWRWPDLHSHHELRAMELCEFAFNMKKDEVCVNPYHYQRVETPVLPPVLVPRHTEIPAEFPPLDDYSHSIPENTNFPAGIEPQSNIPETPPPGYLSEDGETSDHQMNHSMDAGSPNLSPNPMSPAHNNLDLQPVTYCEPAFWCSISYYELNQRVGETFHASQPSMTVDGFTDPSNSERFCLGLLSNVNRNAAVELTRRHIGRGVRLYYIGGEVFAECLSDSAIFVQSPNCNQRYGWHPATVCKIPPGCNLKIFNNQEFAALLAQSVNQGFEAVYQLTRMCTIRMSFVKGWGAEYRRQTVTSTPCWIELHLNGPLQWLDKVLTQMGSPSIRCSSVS
row,SMILES,inhibition
1,CCOC(=O)c1ccc2c(c1)nc(SCC(=O)NC(C)C)n2CC,20%
2,Cn1c2c(c(=O)n(C)c1=O)C(c1cccc([N+](=O)[O-])c1)Nc1ccccc1O2 (centres undefined),-10.5%
3,CC1CCCCC1NC(=O)C1CCCN1S(=O)(=O)c1cccc2nsnc12 (centres undefined),-19.4%
4,Cc1ccc(-c2nc3ccccc3[nH]2)cc1N,10.8%
5,CCCCCCOc1ccc(OC(=O)c2cccnc2)cc1,0.33%
6,CS(=O)(=O)N(CC(=O)N1CCN(c2ccc(F)cc2)CC1)C1CCCCC1,-8.5%
7,COc1ccc(C(C#N)Nc2ccccc2C)cc1 (centres undefined),-2.51%
8,Cc1ccc(S(=O)(=O)N(c2cccc(C)c2)C2CCS(=O)(=O)C2)cc1 (centres undefined),0.21%
9,CCCNC(=O)N1CCN(C(=O)NCCC)CC1,0.05%
10,COc1ccccc1CNS(=O)(=O)c1ccc(C)cc1,9.13%
11,Cc1ccccc1CSCCNC(=O)c1ccc(Cl)c(S(=O)(=O)N2CCOCC2)c1,4.77%
12,CCOCCCNC(=O)C(NC(=O)c1ccc(=O)[nH]c1)c1ccc(C)cc1 (centres undefined),-19.1%
13,COc1ccc(NC(=O)C(CC(C)C)NS(=O)(=O)c2ccc3c(c2)CCN3C(C)=O)cc1OC (centres undefined),2.09%
14,Cc1cccc(N2CCN(C(=O)c3cnn4c(C(F)F)cc(-c5ccccc5)nc34)CC2)c1C,8.08%
15,O=C(CSCc1ccc(Cl)cc1)N1CCCCC1,-8.93%
16,Cc1c(O)c(Br)c(C)c(O)c1Br (tested in a mixture with another compound),94% (active)
17,COc1cccc(N=c2oc3c(C)ncc(CO)c3cc2C(N)=O)c1,10.9%
18,COc1cc(OC)c(-n2c(C)cc(C=O)c2C)cc1Cl,2.99%
19,COc1ccc(C(C)=O)cc1CN1C(=O)NC2(CCCCC2C)C1=O (centres undefined),3.22%
20,C=CCO/N=C(\C)c1c(O)c(C)c(-c2ccccc2)n(-c2ccccc2)c1=O,0.29%

row,SMILES,inhibition
1,Cc1ccc(SC(=O)COc2ccc(C)c(C)c2)cc1,-5.83%
2,C[C@H]1O[C@@H](CC(=O)O)Cc2c1c(O)c1c(O)cc(-c3cc(=O)c4c(=O)c5c(c(=O)c=4c3=O)C[C@H](CC(=O)O)O[C@@H]5C)c(O)c1c2O,95.5% (active)
3,O=C(NC1(C(F)(F)F)NC(=O)N(Cc2cccnc2)C1=O)c1ccccc1Cl (centres undefined),40.1%
4,CC(C)OC(=O)c1c(NC(=O)c2ccco2)sc2c1CCCC2,-1.98%
5,Cc1nc(NC(=O)C2CCCCC2)sc1C,10.5%
6,COC(=O)C1=C(C)Nc2ncnn2C1c1cccnc1 (centres undefined),-10.7%
7,Cc1cc(S(=O)(=O)NC2CCCCC2)ccc1OCC(=O)NCc1cccnc1,8.87%
8,COc1ccc(C2(CNC(=O)C(c3ccccc3)c3ccccc3)CCOCC2)cc1OC,3.2%
9,COC(=O)c1ccc(CSc2nc3cc(Cl)ccc3o2)cc1,8.67%
10,O=S1(=O)C=C(SCCN2CCCC2)c2ccccc21,17.4%
11,c1ccc2c(-c3nn4nnnc4c4ccccc34)cccc2c1,1.52%
12,COc1cccc(-n2c(Cc3cc(=O)[nH]c(=O)[nH]3)nnc2SCC(=O)Nc2ccccc2)c1,4.97%
13,CC(=O)C1=C(C)NC(=O)NC1c1cc(Br)ccc1OCC#N (centres undefined),5.31%
14,CN(C)C(=O)c1cc(Br)ccc1Cl,1.18%
15,CNC(=O)c1nnc(Cc2ccc(Cl)cc2)o1,-6.06%
16,CC(C)Oc1ccc(Oc2ccc(C(F)(F)F)cn2)cc1,0.6%
17,CC(=O)c1ccc(-n2nnnc2SCC(=O)N2CCN(C(=O)c3ccco3)CC2)cc1,6.3%
18,COc1ccc(S(=O)(=O)N2CCOCC2)c(C)c1C,15.3%
19,O=C(NCCCCCCNC(=O)NCc1ccco1)NCc1ccco1,10.3%
20,O=C(O)CCCCc1nc2ccccc2s1,-2.94%

row,SMILES,inhibition
1,O=C(O)[C@@H]1CCc2ccc3ccccc3c2[C@H]1c1cccc2ccccc12,-9.06%
2,FC(F)(F)c1cnc(Oc2ccccc2-c2nnc(-c3ccc(Cl)cc3)o2)c(Cl)c1,6.7%
3,Cc1ccc(-n2c(=O)cc(N3CCN(Cc4ccccc4)CC3)[nH]c2=O)cc1,2.1%
4,O=C(O)c1ccc(C(=O)c2ccccc2C(=O)O)cc1C(=O)O,63.5% (active)
5,Cc1ccc(-n2ccc(=O)c(C(=O)O)n2)cc1,0.02%
6,Cc1cccc(C(=O)O)c1C[C@@H]1NCC[C@@H]2c3ccccc3N[C@@H]12,8.15%
7,COc1ccc(-c2nc3ccccc3n2CCC(C)C)cc1OC,-3.34%
8,Cc1cccc(NC(=O)/C(=C\c2ccco2)NC(=O)c2ccccc2)c1,-5.56%
9,CCOC(=O)NC(C(F)(F)F)(C(F)(F)F)P(=O)(c1ccccc1)c1ccccc1,6.78%
10,CC(NC(=O)C1CCC(CNc2c(N3CCOCC3)c(=O)c2=O)CC1)c1ccccc1 (centres undefined),-2.58%
11,COc1ccc(C)cc1S(=O)(=O)NCCc1ccccc1,7.34%
12,Cc1ccnc(NC(=O)c2ccc(NC(=O)c3ccco3)cc2)c1,8.59%
13,Cn1ncc2c(Nc3cccc4ccccc34)ncnc21,2.63%
14,Cc1ccc(/C=N/NC(=O)Cn2nc(C)c(Br)c2C)o1,21.4%
15,CC(O)CN(Cc1ccc(Cl)cc1)CC(C)O (centres undefined),0.45%
16,C=CCN(C(=O)Cn1ncc2c1-c1cc(C)ccc1OC2)c1ccccc1,-12.8%
17,CCN1C(=O)C(CC(=O)Nc2cc(C)ccc2C)SC1=Nc1ccc(S(N)(=O)=O)cc1 (centres undefined),-12.6%
18,CCOc1ccc(S(=O)(=O)NCC2CCCO2)cc1 (centres undefined),-12%
19,COC(=O)c1ccc(Cc2ccccc2)o1,6.44%
